The source of these data is PubChem BioAssay (NCI).

The structures appear in SMILES notation. About 83,000 compounds went through this panel and 20% of them were active in at least one assay; those are over-represented in the sample as a whole.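 Cell lines were cultured in 96-well plates, exposed to a single compound concentration, and assessed for percent growth 48 hours later.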 Values without a mark were called inactive. Activity calls are given as the source filed them. Rule for the calls: active = growth percent below 10; inactive = the rest.

This test concerns NCI-H322M lung. Kind of test: NCI-60 one-dose screen, 48 h (100 = growth as untreated, 0 = no growth, -100 = all killed). To be noted: 10 µM unless noted.
On to `COc1cc(-c2nc(C(=O)NCC(=O)NO)nn2-c2ccc(Cl)cc2)cc(OC)c1OC`, for which the growth was 118%. On to `C=C1C(=O)O[C@H]2[C@H]1CC/C(C=Nc1ccc(C(F)(F)F)cc1N)=C\CC[C@@]1(C)O[C@@H]21`, for which the growth is 54%. Consider `CSc1nc(NCCO)c(C#N)c(-c2cccc([N+](=O)[O-])c2)n1`, for which the growth was 102%. With `Cn1c(=O)[nH]c(=O)c2nc(CCC(=O)NCCC(=O)O)c(=O)[nH]c21`, the growth was 100%. Turning to `C=CC(=O)Nc1cccc(-c2nc(SC)nc(Nc3ccccc3OC)c2C#N)c1`, the growth was 80%. With `CC1=C[C@H]2c3c(c(O)c(O)c4oc5c(C)cccc5c(=O)c34)[C@H](c3cc(O)c(O)c4oc5c(C)cccc5c(=O)c34)[C@H]2C(C)(C)C1`, the growth is 21.5%.

`COc1ccc(/C=C(\C#N)C(=O)Nc2cccc(Nc3nc(SC)nc(-c4cccc([N+](=O)[O-])c4)c3C#N)c2)cc1OC`: the growth was 100%. `CCN(CC)c1ccc(/C=N\NC(=O)/C=C/C=C/c2ccc3c(c2)OCO3)c(O)c1`: the growth is 31.2%. Consider `CC(C)(C)c1cc(/C=N\NC(=O)/C=C/C=C/c2ccc3c(c2)OCO3)c(O)c(C(C)(C)C)c1`, for which the growth is 63.5%. The same measure for `CN(C)CCCNc1c2ccccc2nc2ccccc12`: 110%; for `CN1CCN(c2nc(NCCCCNc3ccnc4cc(Cl)ccc34)c3ccccc3n2)CC1`: 84.9%; for `COc1cc2c(cc1-c1c(C)noc1C)ncc1nc(C3CCOCC3)n([C@@H](C)COC(F)F)c12`: 48.3%.

Turning to `CC(C)C[C@@H](NC(=O)[C@@H](Cc1ccccc1)NC(=O)c1cnccn1)B1Oc2ccc(C[C@H](NC(=O)[C@H](Cc3ccc4c(c3)OB([C@@H](CC(C)C)NC(=O)[C@@H](Cc3ccccc3)NC(=O)c3cnccn3)O4)NC(=O)[C@@H](N)CC3CCC4OB([C@@H](CC(C)C)NC(=O)[C@@H](CC5CCCCC5)NC(=O)C5CNCCN5)OC4C3)C(=O)NCCCC[C@@H]3NC(=O)[C@@H](Cc4ccccc4)NC(=O)[C@H](CC(=O)O)NC(=O)CNC(=O)[C@H](CCCNC(=N)N)NC3=O)cc2O1` (some centres undefined), the growth was -8.33% (active).

Regarding `CCc1nc(N)nc(N)c1C#CC(C)c1cc(-c2ccnc(C)c2)c2oc(C)nc2c1` (centres undefined), the growth is 25.3%. As to `COc1ccc(/C=C/c2nc3ccccc3nc2/C=C/c2ccc(OC)cc2)cc1`, the growth was 103%. The same measure for `Cc1nc(/N=C(\N)NC(=O)Nc2cccc([N+](=O)[O-])c2)sc1C`: 93.7%. To `CCCCN(CCCC)CCCn1c(-c2ccccc2)ccc1-c1ccccc1` belongs 86.7%; to `Oc1ccc(N=Cc2ccccc2O)cc1`, 90.6%.

In the case of `NC(N)=N/N=C(/c1ccccc1)c1ccc(F)cc1`, the growth is 39.3%. With `COc1ccc(Nc2nc(SC)nc(-c3cccc([N+](=O)[O-])c3)c2C#N)cc1`, the growth is 65.8%.

As for `COc1ccc(CCNc2nc3c(c(=O)n(Cc4ccc(Br)cc4)c(=O)n3C)n2C)cc1OC`, the growth is 93.8%. Take `COc1cccc(Nc2nc(SC)nc(-c3cccc([N+](=O)[O-])c3)c2C#N)c1`: the growth is 74%. For `CCCCC/C(C=C(C#N)C#N)=C/c1ccccc1`, the growth was 102%. Regarding `Cn1c(=O)c2c(nc3n(-c4ccc(Cl)cc4Cl)c(Sc4nc(-c5ccccc5)c(C#N)c(=O)[nH]4)cn23)n(C)c1=O`, the growth was 26.4%. As for `Cc1ccc(C2=NN3C(C2)c2cc(Br)ccc2OC32CCN(Cc3ccccc3)CC2)o1` (centres undefined), the growth is 92.7%.

As to `CCCCCCN(CCCCCC)C(=N)c1ccnc2ccccc12`, the growth is 76%.

For `O=C1Nc2c(ccc(Cl)c2Cl)/C1=C\c1ccc(C(F)(F)F)cc1`, the growth was 75.5%. `C=CC(=O)Nc1cccc(-c2nc(SC)nc(NCc3ccccc3)c2C#N)c1`: the growth is 73.8%. Turning to `CC1=CC(C)(C)Nc2ccc(Cc3ccc4c(c3)C(C)=CC(C)(C)N4)cc21`, the growth is 113%.

Turning to `CCCN1CCN(c2ccc3nc(-c4ccc5nc(-c6ccc(OCC)cc6)[nH]c5c4)[nH]c3c2)CC1`, the growth is 60.6%. Take `COc1ccc(C(=O)COc2ccc(/C=C3\COc4ccc(OC)cc4C3=O)cc2)cc1`: the growth was 96.1%. To `CC(=O)O[C@H]1C(=O)[C@@]2(C)[C@H]([C@H](OC(=O)c3ccccc3)[C@]3(O)C[C@H](OC(=O)[C@H](OC(=O)CCC(=O)OC4CCC(S/N=C(N)/N=C(\N)N(C)C)CC4)[C@@H](NC(=O)c4ccccc4)c4ccccc4)C(C)=C1C3(C)C)[C@]1(OC(C)=O)CO[C@@H]1C[C@@H]2O` (some centres undefined) belongs 17.8%; to `CCOc1ccc(-n2nc(C(=O)Nc3cc(OC)c(OC)c(OC)c3)nc2-c2cc(OC)c(OC)c(OC)c2)cc1`, 89.2%; to `C=C1C(=O)O[C@H]2[C@H]1CC/C(COC(=O)c1cc3cc(OC)ccc3[nH]1)=C\CC[C@@]1(C)O[C@@H]21`, -50.8% (active). As for `COc1cc(Nc2cc(C)nc(N3CCN(c4ccnc5cc(Cl)ccc45)CC3)n2)cc(OC)c1`, the growth was 8.83% (active). The same measure for `N#CN1CCC[C@H]1C(=O)N1CCc2c(-c3[nH]nc4ncccc34)cccc21`: 20.6%; for `Cc1cc(C)nc(SC2=C(Nc3cccc(Cl)c3)C(=O)N(Cc3ccccc3)C2=O)n1`: 88.8% [30 µM]. Consider `O=C(COc1cccc(/C=C2\COc3ccccc3C2=O)c1)Nc1nccs1`, for which the growth was 99.3%. To `C=C(C)C(=O)Nc1ccc(NC(C)C)cc1` belongs 150%.
